# Data from PubChem BioAssay (NCATS).
# Values joined by “and” are separate entries in the source; they are usually repeats but may differ in a detail not shown here. Identical values can stand only once. A number with no mark means an inactive call. Inconclusive results are not listed. Active and inactive are the calls of the source. Unless noted, the call rests on the fitted dose curve; in most records, active means well fitted curve in the direction sought with a large enough effect; inconclusive means small, poorly fitted or top-dose-only effect, or another doubt; inactive means no such curve, though single readings can be large; an effect the other way counts as inactive or inconclusive.
# Columns and labels:
# [1] = molecular target: Tyrosine-protein kinase Yes (Homo sapiens) (UniProt P07947); test: qHTS for small molecule inhibitors of Yes1 kinase: Primary Screen (AID 686947); further: nearly all actives have a fitted effect of over 60% in size; further: potency means the concentration at half of the fitted maximal effect
# Outline: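 ADP-Glo luminescence reports ADP formed by 4 nM Yes1 phosphorylating poly(E4Y) (0.3 mg/mL) with 0.1 mM ATP for 60 min at room temperature, following 20 min compound preincubation; normalised between DMSO wells with and without enzyme.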
# [2] = qHTS assay for small molecule activators of the p53 signaling pathway (AID 651743; active means well fitted activation curve with a large enough effect in the signal ratio, not every such curve was filed as active; the % refers to the signal ratio; further: potency means the concentration at half of the fitted maximal effect; on activation: series mostly up to about 92 µM; % of control where 0% means no effect); conditions: HCT-116 p53RE-bla, beta-lactamase FRET ratio, 16 h; activation: stronger effect = higher value
# Outline: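 Following 16 hours of compound exposure at 37 C, HCT-116 cells bearing the p53RE-bla reporter were loaded with LiveBLAzer B/G FRET substrate for 2 hours at room temperature and fluorescence intensity was recorded.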
# [3] = qHTS assay for small molecule activators of the nuclear factor-kappa B (NF-kB) signaling pathway (AID 651749; active means well fitted activation curve with a large enough effect in the signal ratio; the % refers to the signal ratio; further: series mostly up to about 77 µM; % of control where 0% means no effect); conditions: NF-kB-bla ME-180 cells, beta-lactamase FRET ratio, 16 h; stronger effect = higher value
# Outline: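 In this qHTS format, compounds acting as activators increase NF-kB-driven beta-lactamase in ME-180 cells, measured as disrupted FRET after 16 hr exposure at 37C and 5% CO2.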
# [4] = qHTS assay for small molecule disruptors of the mitochondrial membrane potential - 1 hr assay (AID 651754; calls by dose curve; further: on the % scale 0 is the no-effect control and ±100 the full control effect; nearly all actives have a fitted effect of over 35% in size)
# Outline: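 Mitochondrial potential in living HepG2 cells after 1 hr compound treatment at 37C was read with Mito-MPS dye added for a further 30 min. Red aggregate and green monomer fluorescence were measured; loss of potential leaves dye as cytoplasmic monomers.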
# [5] = qHTS assay for small molecule disruptors of the mitochondrial membrane potential - 5 hr assay (AID 651755; calls by dose curve; further: on the % scale 0 is the no-effect control and ±100 the full control effect; nearly all actives have a fitted effect of over 40% in size)
# Outline: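 Read-out: ratiometric Mito-MPS fluorescence, green monomer (ex 490/em 535) vs red mitochondrial aggregate (ex 540/em 590). HepG2 cells treated 5 hr at 37C before 30 min dye loading.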
# [6] = molecular target: Tumor necrosis factor (Homo sapiens) (UniProt P01375); test: qHTS assay to identify small molecules that stimulate Tumor Necrosis Factor-alpha (TNF-alpha) secretion (AID 651757; active means well fitted curve in the direction sought with a large enough effect in the signal ratio; the % refers to the signal ratio; further: 0% is about no effect)
# Outline: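 Secreted TNF-alpha quantified by TR-FRET sandwich of two labeled anti-TNF-alpha antibodies, incubated 3 hr at room temperature. Preceded by 17 hr, 37 C compound treatment of THP-1 cells at 3000 cells/well.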
# [7] = qHTS assay for environmental chemicals that activate the Aryl hydrocarbon Receptor (AhR) signaling pathway (AID 651777); conditions: 1A2-DRE human hepatoma cells, luciferase, 24 h; stronger effect = higher value; further: % of control where 0% means no effect; nearly all actives have a fitted effect of over 15% in size
# Outline: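 Luminescence read-out: One-Glo added for 30 min at RT after 24 hr compound treatment (37 C, 5% CO2) of human hepatoma cells expressing a DRE/CYP1A2 promoter–luciferase reporter; increased signal indicates AhR activation.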
# [8] = molecular target: Peroxisome proliferator-activated receptor alpha (Homo sapiens) (UniProt Q07869); test: qHTS assay for small molecule agonists of the peroxisome proliferator-activated receptor alpha (PPARalpha) signaling pathway (AID 651778); conditions: PathHunter PPARalpha complementation, chemiluminescence, 6 h; stronger effect = higher value; further: % of control where 0% means no effect
# Outline: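 Enzyme-fragment complementation assay in which ligand-bound PPARalpha translocates and forms an active enzyme that generates chemiluminescence. Cells were plated overnight, exposed to compound for 6 hr at 37 C, and then given detection reagent for 60 min at room temperature.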
# [9] = molecular target: Nuclear receptor ROR-gamma (Homo sapiens) (UniProt P51449); test: qHTS assay for small molecule antagonists of the retinoid-related orphan receptor gamma (ROR-gamma) signaling pathway (AID 651802);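 further: CHO cells with doxycycline-induced ROR-gamma expression; luciferase reporter luminescence driven by ROR response element; series mostly up to about 92 µM; on the % scale 0 is the no-effect control and ±100 the full control effect; nearly all actives have a fitted effect of over 60% in size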
# Outline: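 Luminescence (One-Glo, 30 min RT) measured 16 h after compound addition and doxycycline induction at 37C. Reporter: RORE-luciferase under TET-inducible ROR-gamma in CHO cells.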
# [10] = qHTS assay to identify small molecules that stimulate interleukin-8 (IL-8) secretion (AID 651758; active means well fitted activation curve with a large enough effect in the signal ratio; the % refers to the signal ratio; further: 0% is about no effect)
# Outline: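 Compounds are added to THP-1 cells (2000 per well) and left 16 hrs at 37 C. A labeled anti-IL-8 antibody pair is then added, and IL-8 secretion is measured by time-resolved FRET after 1-3 hrs at room temperature.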
# Peroxisome proliferator-activated receptor alpha (Homo sapiens), sequence (Q07869 whole entry, looked up, the tested form may be a part): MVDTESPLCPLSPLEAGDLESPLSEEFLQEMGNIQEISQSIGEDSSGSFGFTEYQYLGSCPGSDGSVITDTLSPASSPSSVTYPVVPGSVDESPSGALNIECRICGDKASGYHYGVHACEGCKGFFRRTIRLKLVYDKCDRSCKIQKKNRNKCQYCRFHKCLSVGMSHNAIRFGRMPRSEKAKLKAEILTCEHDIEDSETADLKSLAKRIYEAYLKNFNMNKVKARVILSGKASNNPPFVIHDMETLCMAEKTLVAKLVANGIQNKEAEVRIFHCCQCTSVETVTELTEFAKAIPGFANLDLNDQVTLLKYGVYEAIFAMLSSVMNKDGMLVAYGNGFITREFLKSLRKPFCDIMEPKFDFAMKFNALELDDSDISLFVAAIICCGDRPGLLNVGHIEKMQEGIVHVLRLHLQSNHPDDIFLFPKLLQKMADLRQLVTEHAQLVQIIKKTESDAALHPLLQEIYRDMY
# Nuclear receptor ROR-gamma (Homo sapiens), sequence (P51449 whole entry, looked up): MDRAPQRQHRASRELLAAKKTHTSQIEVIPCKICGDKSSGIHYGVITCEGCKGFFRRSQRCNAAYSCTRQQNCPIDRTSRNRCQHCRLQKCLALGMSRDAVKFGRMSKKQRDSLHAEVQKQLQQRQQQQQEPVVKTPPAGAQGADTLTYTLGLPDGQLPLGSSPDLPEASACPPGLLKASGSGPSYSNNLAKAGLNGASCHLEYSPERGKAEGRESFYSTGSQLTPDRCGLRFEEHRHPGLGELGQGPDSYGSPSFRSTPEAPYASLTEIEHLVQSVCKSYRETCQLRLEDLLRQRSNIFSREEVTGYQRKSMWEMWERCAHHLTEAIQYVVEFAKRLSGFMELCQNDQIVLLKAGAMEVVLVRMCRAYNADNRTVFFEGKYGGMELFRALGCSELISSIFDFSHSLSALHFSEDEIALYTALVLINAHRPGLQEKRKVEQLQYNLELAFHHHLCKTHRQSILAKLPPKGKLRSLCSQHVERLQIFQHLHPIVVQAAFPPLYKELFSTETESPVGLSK
# Tumor necrosis factor (Homo sapiens), sequence (P01375 whole entry, looked up): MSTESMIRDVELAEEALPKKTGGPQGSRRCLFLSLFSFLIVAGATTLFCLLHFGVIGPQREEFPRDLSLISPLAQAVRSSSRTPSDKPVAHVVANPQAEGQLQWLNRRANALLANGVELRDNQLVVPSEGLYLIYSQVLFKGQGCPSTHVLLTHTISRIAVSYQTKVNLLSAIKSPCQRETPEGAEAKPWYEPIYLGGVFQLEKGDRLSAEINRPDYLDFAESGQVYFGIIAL
# Tyrosine-protein kinase Yes (Homo sapiens), sequence (P07947 whole entry, looked up): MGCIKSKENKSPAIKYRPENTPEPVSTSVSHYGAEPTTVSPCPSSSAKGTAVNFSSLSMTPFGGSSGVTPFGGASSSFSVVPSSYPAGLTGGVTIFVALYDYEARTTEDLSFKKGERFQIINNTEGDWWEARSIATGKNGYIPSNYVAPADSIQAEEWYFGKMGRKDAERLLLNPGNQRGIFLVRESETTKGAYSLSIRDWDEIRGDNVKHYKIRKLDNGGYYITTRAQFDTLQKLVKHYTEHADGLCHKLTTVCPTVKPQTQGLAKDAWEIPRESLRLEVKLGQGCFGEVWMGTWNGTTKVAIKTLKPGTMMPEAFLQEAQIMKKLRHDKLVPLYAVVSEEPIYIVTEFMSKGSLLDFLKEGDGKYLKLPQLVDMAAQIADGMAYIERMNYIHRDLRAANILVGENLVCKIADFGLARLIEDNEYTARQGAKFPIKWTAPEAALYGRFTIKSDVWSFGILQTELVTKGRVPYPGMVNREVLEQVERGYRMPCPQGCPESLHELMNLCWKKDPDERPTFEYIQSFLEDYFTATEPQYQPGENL
compound,measurement,setting,value
Cc1cc(C=c2sc3nc4ccccc4n3c2=O)c(C)n1-c1ccccc1,Potency,[1],inactive
COc1ccc2c3n(c(=NC(=O)c4cccnc4)nc2c1OC)CCN3,Potency,[1],inactive
O=c1[nH]c(-c2ccc(C(F)(F)F)cc2)nc2c1CSCC2,Potency,[1],inactive
COc1ccc(-c2c(-c3ccc(O)cc3O)n[nH]c2C)cc1,Potency,[1],8670 nM (active)
CC(=O)Oc1ccccc1C(=O)O,activation,[2],-2.89% and -7.19% and 1.5%
same,activation,[3],-1.39% and 0.118% and -2.43%
same,outcome,[4],inactive
same,outcome,[5],inactive
same,outcome,[6],inactive
same,activation,[7],0.977% and -1.01% and -0.15%
same,max response,[8],-3.17% and 6.24% and -1.09%
same,outcome,[9],inactive
O=C1CCC(N2C(=O)c3ccccc3C2=O)C(=O)N1 (configuration not stated),activation,[2],-2.08%
same,activation,[3],-0.119%
same,activation,[7],-0.0215%
same,max response,[8],-0.602%
CCCC(CCC)C(=O)O,activation,[3],0.312% and -3.31% and -0.945%
same,outcome,[6],inactive
same,outcome,[10],inactive
COc1ccc(-c2ccc3c(N4CCOC[C@H]4C)nc(N4CCOC[C@H]4C)nc3n2)cc1CO,Potency,[1],inactive
O=C(C1CC1)N1CC[C@@H](Cn2c(-c3ccc(-c4ccc5occc5c4)cc3)nc3cnccc32)C1,Potency,[1],inactive
C[C@]12CCC(=O)C=C1CC[C@@H]1[C@@H]2[C@@H](O)C[C@@]2(C)[C@H]1CC[C@]2(O)C(=O)CO,activation,[3],-2.01%
same,activation,[7],-1.47%
same,max response,[8],-0.295%
same,Potency,[1],inactive
Cc1cc(-c2ccc(CC(=O)Nc3ccc(-c4cccnc4)cc3)cc2)ccn1,Potency,[1],inactive
Cc1[nH]c(=O)c(C#N)cc1-c1ccncc1,activation,[2],-6.25%
same,activation,[3],-0.647%
same,activation,[7],0.896%
same,max response,[8],0.228%
Cn1cnc([N+](=O)[O-])c1Sc1ncnc2nc[nH]c12,Potency,[2],25.1 µM (active) and 28.2 µM (active)
same,activation,[3],-1.21% and -0.92%
same,activation,[7],-4.71% and -5.39%
same,max response,[8],-2.81% and -2.18%
NC(N)=NC(=O)c1nc(Cl)c(N)nc1N,activation,[2],-2.4%
same,activation,[3],-0.363%
same,outcome,[6],inactive
same,activation,[7],6.31%
same,max response,[8],-5.82%
same,outcome,[9],inactive
same,Potency,[1],inactive
COc1ccc2nc(S(=O)Cc3ncc(C)c(OC)c3C)[nH]c2c1 (configuration not stated),activation,[3],-0.714%
same,max response,[8],6.65%
same,Potency,[1],inactive
CC(C)(Sc1ccc(CCN(CCCCC2CCCCC2)C(=O)NC2CCCCC2)cc1)C(=O)O,activation,[3],7.6%
same,activation,[7],0.388%
Cc1c(C)c2c(c(C)c1O)CCC(C)(COc1ccc(CC3SC(=O)NC3=O)cc1)O2 (configuration not stated),activation,[3],-3.91%
same,activation,[7],5.68%
same,max response,[8],1.07%
same,Potency,[1],inactive
Cc1cc2c(C(C)C)c(O)c(O)c(C=O)c2c(O)c1-c1c(C)cc2c(C(C)C)c(O)c(O)c(C=O)c2c1O,activation,[7],-3.15%
COc1cc(Nc2ncc3c(n2)-c2ccc(Cl)cc2C(c2c(F)cccc2OC)=NC3)ccc1C(=O)O,Potency,[1],21.8 nM (active)
Cc1ccccc1C(OCCN(C)C)c1ccccc1 (configuration not stated),activation,[2],-4.64%
same,activation,[3],2.9%
same,activation,[7],0.382%
same,max response,[8],-4.12%
CCn1c(-c2nonc2N)nc2cnc(Oc3cccc(NC(=O)c4ccc(OCCN5CCOCC5)cc4)c3)cc21,Potency,[1],inactive
NC(=O)c1cnccn1,activation,[2],0.545% and -2.21%
same,activation,[3],-0.539% and -2.05%
same,outcome,[6],inactive
same,activation,[7],-0.771% and 0.812%
same,max response,[8],-0.88% and -1.97%
same,outcome,[9],inactive
O=C(c1cc(Cc2n[nH]c(=O)c3ccccc23)ccc1F)N1CCN(C(=O)C2CC2)CC1,Potency,[1],inactive
CNC[C@H](O)c1cccc(O)c1,activation,[3],-0.433%
same,activation,[7],-0.659%
same,max response,[8],-0.749%
O=NN(CCCl)C(=O)NCCCl,activation,[2],14.7%
same,activation,[3],-1.3%
same,activation,[7],0.58%
same,max response,[8],-2.23%
O=C(O)c1ccc(-c2c[nH]c3ccc(-c4ccccc4)cc23)cc1C1CCCC1,Potency,[1],1540 nM (active)
